These results are taken from PubChem BioAssay.

Assay [1] is described as follows: modulation of C. elegans fzo-1 (AID 1259413; call rule not given here;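 further: fzo-1 mutant C. elegans worms in liquid wells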). To be noted: C. elegans fzo-1 modulator screen, mean read-out; stronger effect = higher value.
Assay [2] in a line: growth inhibition of DIPG glioma cells, dose response, cell-based, JHH-DIPG-1, MIPE4.0, CellTiter-Glo, qHTS (AID 1347062; cut-off not given, nearly all actives have AC50 up to about 27 µM). The note with it: JHH-DIPG-1 viability, CellTiter-Glo ATP luminescence.
A short description of assay [3]: growth inhibition of DIPG glioma cells, dose response, cell-based, SU-DIPG-IV, MIPE4.0, CellTiter-Glo, qHTS (AID 1347063; cut-off not given, nearly all actives have AC50 up to about 30 µM;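 further: compound exposure lasted 48 hours before the viability readout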). To be noted: SU-DIPG-IV viability, CellTiter-Glo ATP luminescence. In general terms: ATP-based viability assays read luminescence as a measure of living cells.
Assay [4] in a line: differential killing of epithelial or mesenchymal cells, primary screen, imaging, PC-3E GFP, TEM4-18 mCherry, co-culture (AID 1345086).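 On all read-outs here: cells exposed to compound for 72 h before imaging.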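 On red/green cell ratio (normalised): normalised mesenchymal count divided by normalised epithelial count so high means epithelial killing.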 The note with it: imaging cell counts, at 1 µM; for red/green cell ratio (normalised): actives lie on both sides, counts scaled to control wells, 1 = unselective.
Where [5] appears, read: measured here: epithelial PC-3E GFP cell survival.
Setting [6] is: measured here: mesenchymal TEM4-18 mCherry cell survival.

Inconclusive results are not listed. Calls of active or inactive are those of the source.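 How the source made its calls, unless noted: active means compounds killing one labelled cell type while sparing the other, by normalised counts and ratio limits, not self-fluorescent; inactive means the rest.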

For `Cc1ccc(NC(=O)c2ccc(CN3CCN(C)CC3)cc2)cc1Nc1nccc(-c2cccnc2)n1`, in assay [1], the mean signal is 251 (inactive). The outcome in assay [2] and in assay [3] was inactive.

For the molecule `CC(=O)OCC1=C(C(=O)O)N2C(=O)[C@@H](NC(=O)CSc3ccncc3)[C@H]2SC1`, the red/green cell ratio (normalised) in assay [4] was 1.23 (inactive). Besides, the normalised cell number in assay [4] (setting [5]) is 1; in assay [4] (setting [6]), 1.24.

Turning to `Nc1ccc(C(=O)O)c(O)c1`, the red/green cell ratio (normalised) in assay [4] was 0.88 (inactive). The figures for the normalised cell number in assay [4] (setting [5]) and in assay [4] (setting [6]) were 1.36 and 1.19, respectively.

Take `CC(C)(C)CC(C)(C)c1ccc(O)c(Cc2ccc(Cl)cc2Cl)c1`: the red/green cell ratio (normalised) in assay [4] was 0.81 (inactive). The figures for the normalised cell number in assay [4] (setting [5]) and in assay [4] (setting [6]) were 1.02 and 0.82, respectively.

With `CCOC(=O)c1ccc(N)cc1`, in assay [4], the red/green cell ratio (normalised) was 1.23 (inactive). Besides, the values for the normalised cell number in assay [4] (setting [5]) and in assay [4] (setting [6]) were 1.07 and 1.31, respectively.

In the case of `CC(CN(C)C)CN1c2ccccc2CCc2ccccc21` (stereo unspecified), the red/green cell ratio (normalised) in assay [4] was 1.03 (inactive). The normalised cell number in assay [4] (setting [5]) was 1.32; in assay [4] (setting [6]) it was 1.36.

Turning to `COc1cc(C(=O)NCc2ccc(OCCN(C)C)cc2)cc(OC)c1OC`, the red/green cell ratio (normalised) in assay [4] was 0.88 (inactive). Besides, the normalised cell number in assay [4] (setting [5]) was 1.34; in assay [4] (setting [6]) it was 1.18.

As for `COc1cc(OC)cc(OC)c1`, in assay [4], the red/green cell ratio (normalised) was 0.87 (inactive). Also, the normalised cell number is 1.26 in assay [4] (setting [5]) and 1.09 in assay [4] (setting [6]).

Turning to `COC(=O)N/N=C/c1c[n+]([O-])c2ccccc2[n+]1[O-]`, in assay [4], the red/green cell ratio (normalised) is 0.65 (inactive). Also, the normalised cell number in assay [4] (setting [5]) worked out at 1.24; in assay [4] (setting [6]), 0.81.

Regarding `COc1cc2c3cc1Oc1cc(ccc1O)C[C@@H]1c4c(cc(OC)c(O)c4Oc4ccc(cc4)C[C@@H]3N(C)CC2)CC[N+]1(C)C`, the red/green cell ratio (normalised) in assay [4] was 0.97 (inactive). Further, the normalised cell number in assay [4] (setting [5]) came to 1.08; in assay [4] (setting [6]) it was 1.05.

Take `CCCCCCOc1ccccc1C(N)=O`: the red/green cell ratio (normalised) in assay [4] was 1 (inactive). Moreover, the normalised cell number in assay [4] (setting [5]) and in assay [4] (setting [6]) was 0.94 throughout.

With `Cc1cc(C)cc(OCC2CNC(=O)O2)c1` (stereo unspecified), the red/green cell ratio (normalised) in assay [4] was 1.5 (inactive). Further, the figures for the normalised cell number in assay [4] (setting [5]) and in assay [4] (setting [6]) were 0.43 and 0.64, respectively.

As to `CC(=O)NO`, the red/green cell ratio (normalised) in assay [4] is 1.09 (inactive). The values for the normalised cell number in assay [4] (setting [5]) and in assay [4] (setting [6]) were 1.08 and 1.18, respectively.

In the case of `O=C(COc1ccc(Cl)cc1)N1CCN(Cc2ccc3c(c2)OCO3)CC1`, the red/green cell ratio (normalised) in assay [4] is 0.96 (inactive). Besides, the normalised cell number in assay [4] (setting [5]) is 0.94; in assay [4] (setting [6]), 0.9.

With `CCCCOc1ccc(C(=O)CCN2CCCCC2)cc1`, in assay [4], the red/green cell ratio (normalised) was 1.3 (inactive). For the same molecule, the normalised cell number in assay [4] (setting [5]) turned out to be 1.09; in assay [4] (setting [6]) it was 1.41.

Consider `CC(=O)Nc1ccc(S(=O)(=O)Nc2ccc([N+](=O)[O-])cc2)cc1`, for which the red/green cell ratio (normalised) in assay [4] was 0.81 (inactive). Also, the normalised cell number in assay [4] (setting [5]) is 1.34; in assay [4] (setting [6]), 1.08.

With `C/C=C/c1ccc(OC)cc1`, the red/green cell ratio (normalised) in assay [4] is 1.24 (inactive). For the same molecule, the normalised cell number turned out to be 1.08 in assay [4] (setting [5]) and 1.34 in assay [4] (setting [6]).

As for `Oc1ccc(Cl)c2cccnc12`, the red/green cell ratio (normalised) in assay [4] is 1.13 (inactive). In addition, the normalised cell number in assay [4] (setting [5]) is 1.27; in assay [4] (setting [6]), 1.45.

`CC(=O)Nc1cccc(O)c1`: in assay [4], the red/green cell ratio (normalised) is 0.95 (inactive). For the same molecule, the normalised cell number in assay [4] (setting [5]) is 0.83; in assay [4] (setting [6]) it was 0.79.

Regarding `CCN(CC)C(C)CN1c2ccccc2Sc2ccccc21` (stereo unspecified), the red/green cell ratio (normalised) in assay [4] is 0.85 (inactive). Moreover, the figures for the normalised cell number in assay [4] (setting [5]) and in assay [4] (setting [6]) were 1.09 and 0.92, respectively.

On to `O=C1c2ccccc2C(=O)c2c1ccc(O)c2O`, for which, in assay [4], the red/green cell ratio (normalised) was 0.87 (inactive). Further, the values for the normalised cell number in assay [4] (setting [5]) and in assay [4] (setting [6]) were 1.05 and 0.91, respectively.

As for `C[N+]12CCC(CC1)C(OC(=O)C(O)(c1ccccc1)c1ccccc1)C2` (stereo unspecified), the red/green cell ratio (normalised) in assay [4] is 1.14 (inactive). Also, the normalised cell number in assay [4] (setting [5]) is 1.17; in assay [4] (setting [6]), 1.33.

For the molecule `COc1c2occc2c(OC)c2c(=O)cc(C)oc12`, the red/green cell ratio (normalised) in assay [4] is 0.89 (inactive). Also, the normalised cell number in assay [4] (setting [5]) came out at 1.07; in assay [4] (setting [6]), 0.95.

Turning to `CC(C(=O)O)c1ccc2c(c1)[nH]c1ccc(Cl)cc12` (stereo unspecified), the red/green cell ratio (normalised) in assay [4] was 1.13 (inactive). Moreover, the figures for the normalised cell number in assay [4] (setting [5]) and in assay [4] (setting [6]) were 1.37 and 1.54, respectively.

In the case of `Cc1cc(N)c2ccccc2[n+]1CCCCCCCCCC[n+]1c(C)cc(N)c2ccccc21`, in assay [4], the red/green cell ratio (normalised) is 0.87 (inactive). The normalised cell number in assay [4] (setting [5]) came to 1.15; in assay [4] (setting [6]), 1.

Take `CN1CCC(OC(c2ccccc2)c2ccccc2)CC1`: the red/green cell ratio (normalised) in assay [4] is 1.14 (inactive). Further, the figures for the normalised cell number in assay [4] (setting [5]) and in assay [4] (setting [6]) were 1.05 and 1.2, respectively.

In the case of `CC(=O)Nc1c(I)cc(I)c(C(=O)O)c1I`, in assay [4], the red/green cell ratio (normalised) is 0.94 (inactive). The normalised cell number is 1.19 in assay [4] (setting [5]) and 1.12 in assay [4] (setting [6]).

With `O=C(OCc1ccccc1)c1ccccc1`, the red/green cell ratio (normalised) in assay [4] is 0.83 (inactive). The results for the normalised cell number in assay [4] (setting [5]) and in assay [4] (setting [6]) were 1.34 and 1.11, respectively.

For `CC1(C)OC(=O)NC1=O`, the red/green cell ratio (normalised) in assay [4] was 1.18 (inactive). Besides, the normalised cell number in assay [4] (setting [5]) was found to be 1.2; in assay [4] (setting [6]), 1.41.

Consider `Cc1ccccc1OCC(O)CO` (stereo unspecified), for which the red/green cell ratio (normalised) in assay [4] is 1.04 (inactive). The normalised cell number in assay [4] (setting [5]) was 1.05; in assay [4] (setting [6]) it was 1.1.

For `CC(=O)OC(C)C[N+](C)(C)C` (stereo unspecified), the red/green cell ratio (normalised) in assay [4] is 1.16 (inactive). Besides, the normalised cell number was 0.97 in assay [4] (setting [5]) and 1.13 in assay [4] (setting [6]).

Turning to `O=C1C(=O)c2ccccc2C(O)=C1C1CCC(c2ccc(Cl)cc2)CC1` (stereo unspecified), in assay [4], the red/green cell ratio (normalised) was 0.91 (inactive). Besides, the values for the normalised cell number in assay [4] (setting [5]) and in assay [4] (setting [6]) were 1.07 and 0.98, respectively.

Turning to `C[C@](N)(Cc1ccc(O)cc1)C(=O)O`, the red/green cell ratio (normalised) in assay [4] was 0.89 (inactive). Moreover, the figures for the normalised cell number in assay [4] (setting [5]) and in assay [4] (setting [6]) were 1.18 and 1.05, respectively.

With `O=C(O)c1ccccc1C(=O)Nc1ccc(S(=O)(=O)Nc2nccs2)cc1`, the red/green cell ratio (normalised) in assay [4] is 1 (inactive). Further, the values for the normalised cell number in assay [4] (setting [5]) and in assay [4] (setting [6]) were 1.18 and 1.17, respectively.

Turning to `C=CCc1ccc(O)c(OC)c1`, in assay [4], the red/green cell ratio (normalised) was 1.2 (inactive). Further, the normalised cell number in assay [4] (setting [5]) came to 0.95; in assay [4] (setting [6]), 1.13.

On to `CCCCCCCCCCCCCCCCC(C(=O)O)C(O)(CC(=O)O)C(=O)O` (stereo unspecified), for which, in assay [4], the red/green cell ratio (normalised) is 1.03 (inactive). Also, the normalised cell number in assay [4] (setting [5]) is 1; in assay [4] (setting [6]) it was 1.03.

In the case of `Cn1c([N+](=O)[O-])cnc1COC(N)=O`, the red/green cell ratio (normalised) in assay [4] is 1 (inactive). Besides, the normalised cell number in assay [4] (setting [5]) and in assay [4] (setting [6]) was 1.01 throughout.

Take `O=C(O)CCC(=O)c1ccc(-c2ccccc2)cc1`: the red/green cell ratio (normalised) in assay [4] was 1.07 (inactive). The normalised cell number in assay [4] (setting [5]) was 1.07; in assay [4] (setting [6]) it was 1.15.

For the molecule `Cc1c(N(C)CS(=O)(=O)O)c(=O)n(-c2ccccc2)n1C`, the red/green cell ratio (normalised) in assay [4] was 1.09 (inactive). In addition, the normalised cell number in assay [4] (setting [5]) was 1.23; in assay [4] (setting [6]) it was 1.35.

For the molecule `NC(=O)c1ccccc1O`, the red/green cell ratio (normalised) in assay [4] is 0.96 (inactive). Also, the normalised cell number in assay [4] (setting [5]) was 0.98; in assay [4] (setting [6]), 0.94.

With `Oc1cccc2[nH]ccc12`, the red/green cell ratio (normalised) in assay [4] is 0.85 (inactive). In addition, the normalised cell number in assay [4] (setting [5]) was determined as 1.31; in assay [4] (setting [6]), 1.12.

In the case of `CCN(CCCc1ccccc1)CCCc1ccccc1`, the red/green cell ratio (normalised) in assay [4] was 0.99 (inactive). In addition, the normalised cell number in assay [4] (setting [5]) stood at 1.13; in assay [4] (setting [6]), 1.12.
